KAT2A inh = qHTS Assay for Inhibitors of GCN5L2 | 0.21% of 390,000 active | GCN5L2 HAT assay, ThioGlo1 CoA-SH fluorescence | Potency, µM (titrated, usually from 58.9 µM), for inactives: at the top dose activity change, negative = inhibition, hits mostly inhibitors | Histone acetyltransferase KAT2A (Homo sapiens), Q92830 | AID 504327, 2011
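Titration-based screen in which CoA formation is detected via maleimide probe ThioGlo1 (50uM) turning fluorescent on thiol reaction; substrates H3(1-25) 75uM and acetyl-CoA 70uM, GCN5L2 20nM, 20 min incubation at room temperature.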
PLK1 PBD block = qHTS for Inhibitors of PLK1-PDB (polo-like kinase 1 - polo-box domain): Primary Screen; AID 720504, 2013; Potency, µM, for the others: max response, negative = inhibition, hits mostly inhibitors; 2.8% of 360,000 active; Plk1 PBD binding of FITC phosphopeptide, fluorescence polarization; Serine/threonine-protein kinase PLK1 (Homo sapiens), P53350; further: series mostly up to about 57 µM; nearly all actives have a fitted effect of over 65% in size
Target sequence (P53350 whole entry, looked up, the tested form may be a part): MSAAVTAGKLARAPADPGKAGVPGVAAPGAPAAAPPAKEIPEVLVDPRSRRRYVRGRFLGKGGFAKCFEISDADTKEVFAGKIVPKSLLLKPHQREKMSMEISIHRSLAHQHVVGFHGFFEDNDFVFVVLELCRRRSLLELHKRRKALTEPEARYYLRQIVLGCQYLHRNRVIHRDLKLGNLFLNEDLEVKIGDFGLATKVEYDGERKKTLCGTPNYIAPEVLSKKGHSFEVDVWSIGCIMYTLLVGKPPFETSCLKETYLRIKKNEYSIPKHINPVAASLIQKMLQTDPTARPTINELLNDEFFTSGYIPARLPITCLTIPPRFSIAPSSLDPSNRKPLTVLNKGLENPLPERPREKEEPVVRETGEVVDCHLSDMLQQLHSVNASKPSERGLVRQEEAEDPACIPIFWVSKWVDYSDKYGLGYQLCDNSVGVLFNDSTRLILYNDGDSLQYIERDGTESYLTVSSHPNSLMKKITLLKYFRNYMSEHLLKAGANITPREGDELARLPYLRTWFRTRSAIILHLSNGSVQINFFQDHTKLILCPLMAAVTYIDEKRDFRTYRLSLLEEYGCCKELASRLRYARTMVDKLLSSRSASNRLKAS
TDP1 inh = qHTS Assay for Inhibitors of Tyrosyl-DNA Phosphodiesterase (TDP1). recombinant TDP1, AlphaScreen DNA substrate cleavage. AID 485290, 2010. Tyrosyl-DNA phosphodiesterase 1 (Homo sapiens), Q9NUW8. 0.28% of 350,000 active. Potency, µM (series often up to 130 µM), for the others: at the top dose activity change, negative = inhibition, usual class: inhibitors; further: nearly all actives have a fitted effect of over 40% in size
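Steps: enzyme plus compound, 15 min RT; add biotin/phosphotyrosine-FITC oligonucleotide (15 nM final), react 5 min; add donor/acceptor beads (10 ug/ml final), 10 min; read AlphaScreen. Tdp1 at 1 nM final.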
VDR inh = Inhibitors of the vitamin D receptor (VDR): qHTS. Vitamin D3 receptor (Homo sapiens), P11473. VDR-SRC2-3 peptide fluorescence polarization, 2 h. Potency, µM, without a hit: max response, negative = inhibition, most hits filed as inhibitors. 0.93% of 400,000 active. AID 504847, 2011
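FP read-out; VDR + SRC2-3 coactivator peptide; 23 nl compound by pintool; 2 h RT incubation; reagents held at 4 deg C, protected from light.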
DT40 TDP1 CPT = qHTS for Inhibitors of human tyrosyl-DNA phosphodiesterase 1 (TDP1): qHTS in cells in presence of CPT; chicken DT40 Tdp1-/-;hTDP1 cells + 20 nM CPT, ATP luminescence, 48 h; Potency, µM (doses to about 46.2 µM), without a hit: at the top dose activity change, negative = growth inhibition, most hits filed as inhibitors; 12% of 420,000 active; further: nearly all actives have a fitted effect of over 55% in size
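Cell growth measured by CellTiter-Glo luminescence after a minimum 48 h, 37 C compound exposure with 20 nM CPT in Tdp1-knockout DT40 cells stably expressing hTDP1, seeded 400/well; qHTS titration format.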
DT40 TDP1 no CPT = qHTS for Inhibitors of human tyrosyl-DNA phosphodiesterase 1 (TDP1): qHTS in cells in absence of CPT | Potency, µM (titrated, usually from 46.2 µM), without a hit: top-dose activity change, negative = growth inhibition, actives largely listed as inhibitors | DT40 Tdp1-/- hTDP1 cells, no CPT, ATP luminescence, 48 h | 15% of 420,000 active; further: nearly all actives have a fitted effect of over 55% in size
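Growth kinetics read by CellTiter-Glo luminescence after ≥48 hr at 37 °C. Cells: DT40 Tdp1-/- stably carrying human TDP1, 400 per well, compound exposure in the absence of CPT (DMSO vehicle).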
* marks the source's active call; other numbers are inactive results; [ ] = another dose, or the depositor's remark. Rows were chosen to be rich in hits. Some 18% of all compounds tested hit in one or more screens of this group. The call rests on the fitted dose curve; in most records, active means well fitted curve in the direction sought with a large enough effect; inconclusive means small, poorly fitted or top-dose-only effect, or another doubt; inactive means no such curve, though single readings can be large; an effect the other way counts as inactive or inconclusive. On the % scale 0 is the no-effect control and ±100 the full control effect; potency means the concentration at half of the fitted maximal effect.

How did COc1ccc(OC)c(C2=CC(=O)C[C@H](c3ccc(F)cc3)C2)c1 do in these assays?
PLK1 PBD block: -12%; DT40 TDP1 CPT: inconclusive; DT40 TDP1 no CPT: -43%

What do the screens show for `COc1ccccc1OCCn1cc(C(=O)c2ccco2)c2ccccc21`?
KAT2A inh: -3%; PLK1 PBD block: -4%; TDP1 inh: -1%; VDR inh: -1%; DT40 TDP1 CPT: inconclusive; DT40 TDP1 no CPT: 18µM*

Results for C=CCc1cccc(CNc2cnc3ccccc3c2)c1O ?
KAT2A inh: -3%; PLK1 PBD block: -8%; VDR inh: 9%; DT40 TDP1 CPT: 6.5µM*; DT40 TDP1 no CPT: 10µM*

How did COc1ccc(CCNC(=O)CC(c2ccccc2)c2cccc(C)c2O)cc1OC (stereo not given) do in these assays?
KAT2A inh: -7%; PLK1 PBD block: 5%; TDP1 inh: 2%; VDR inh: -1%; DT40 TDP1 CPT: 12µM*; DT40 TDP1 no CPT: 9.2µM*

What do the screens show for `O=C(CNC(=O)c1ccc(F)cc1)N/N=C/c1cccnc1`?
KAT2A inh: -1%; PLK1 PBD block: -5%; TDP1 inh: -10%; VDR inh: -2%; DT40 TDP1 CPT: 1%; DT40 TDP1 no CPT: -8%

Results for CC(C)CN=c1cc(-c2ccccc2)oc2ccc(Cl)cc12 ?
KAT2A inh: -16%; PLK1 PBD block: -2%; TDP1 inh: 3%; VDR inh: 13%; DT40 TDP1 CPT: inconclusive; DT40 TDP1 no CPT: inconclusive

How did O=C(Nc1ccc2c(c1)CCCN2C(=O)c1cccs1)c1cccc(C(F)(F)F)c1 do in these assays?
KAT2A inh: -15%; TDP1 inh: -1%; VDR inh: 0%; DT40 TDP1 CPT: 13µM*; DT40 TDP1 no CPT: 9.2µM*

How did Cc1cccc(CCNC(=O)C2CC(O)CN2C(=O)Nc2ccccc2)c1 (stereo not given) do in these assays?
PLK1 PBD block: 2%; DT40 TDP1 CPT: -3%; DT40 TDP1 no CPT: 0%

What do the screens show for `CCCNC(=O)CCn1c(-c2ccc(C)cc2)cc(C(=O)OCC)c1C`?
KAT2A inh: -4%; PLK1 PBD block: -6%; TDP1 inh: 2%; VDR inh: -8%; DT40 TDP1 CPT: inconclusive; DT40 TDP1 no CPT: inconclusive

How did O=C(/C=C/c1cccs1)c1ccc(NC(=O)c2ccccc2F)cc1 do in these assays?
KAT2A inh: -5%; PLK1 PBD block: -3%; TDP1 inh: 0%; VDR inh: -26%; DT40 TDP1 CPT: -23%; DT40 TDP1 no CPT: 12µM*

How did O=[N+]([O-])c1ccc(N2CCN(c3ccccn3)CC2)c(Cl)c1 do in these assays?
KAT2A inh: -5%; PLK1 PBD block: -2%; TDP1 inh: 5%[0.0935 µM]; VDR inh: -1%; DT40 TDP1 CPT: 5%; DT40 TDP1 no CPT: inconclusive

Results for CCOc1ccc(N=c2scc(-c3ccccc3)n2CCO)cc1 ?
KAT2A inh: -5%; PLK1 PBD block: -6%; TDP1 inh: 12%; VDR inh: 0%; DT40 TDP1 CPT: 16µM*; DT40 TDP1 no CPT: 23µM*

How did CC1(C)[C@@H](O)CC[C@]2(C)C3C(O)C=C4[C@H]5C[C@@](C)(CO)CC[C@]5(C)CC[C@]4(C)[C@]3(C)CC[C@@H]12 (stereo not given in full) do in these assays?
KAT2A inh: -13%; PLK1 PBD block: -7%; TDP1 inh: 5%; VDR inh: -23%; DT40 TDP1 CPT: -22%; DT40 TDP1 no CPT: -17%

How did CN(C(=O)COC(=O)c1ccccc1C(=O)N1CCN(c2ccccc2)CC1)c1ccccc1 do in these assays?
KAT2A inh: -3%; PLK1 PBD block: -16%; TDP1 inh: 6%; VDR inh: -1%; DT40 TDP1 CPT: inconclusive; DT40 TDP1 no CPT: inconclusive

How did OCC1OC(n2cnc3c(=S)nc[nH]c32)CC1O (stereo not given) do in these assays?
PLK1 PBD block: 3%; VDR inh: -14%; DT40 TDP1 CPT: 1%; DT40 TDP1 no CPT: -10%
